What is called inhibition is the change of the read-out against control, counted positive when it falls.

The campaign covered roughly 300,000 compounds. About 3,300 (1.1%) were called active. Not shown: some 6% with an inconclusive outcome.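 How the source made its calls: active means more than half of the replicate wells show a fall in the fluorescence ratio signal beyond about 16% (limit read from the data, passing the limit was not always enough); inconclusive means exactly half of the replicate wells pass the set limit; inactive means fewer than half of replicates pass the limit.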 Many of the other results were omitted from the sample, so actives are more common in it than they were.

Experimental findings from PubChem BioAssay AID2216 (Broad Institute, 2009) are described below.

In the experiment the test system is Ran GTPase (GTP-bound) - importin-beta complex. The experiment is described as follows: inhibitors of RanGTP-importin-beta interaction, primary screen, biochemical, FRET, CFP-Ran, YFP-importin-beta, homogeneous (AID 2216).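 Further: 0% = DMSO wells and 100% = Ran loaded with GDP instead of GTP.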 The following applies: cell-free CFP-Ran/YFP-importin-beta FRET ratio; active compounds read high; concentration not given here.
Turning to `COc1ccccc1/C=C/C(=O)NC(=S)N1CCOCC1`, the inhibition was -1.73% (inactive).

Regarding `CCOc1ccc(NC(=O)COc2ccc(C(=O)N3CCC(C(N)=O)CC3)cc2OC)cc1`, the inhibition was 1.65% (inactive).

In the case of `CCOc1ccccc1NC(=O)Cn1nnc(C(=O)NCc2cccs2)c1N`, the inhibition was 1.12% (inactive).

Consider `COc1ccc(NC(=O)CN(C)C(=O)c2cc(-c3ccc(C)o3)nc3ccccc23)cc1`, for which the inhibition is 3.47% (inactive).

As for `CCN(CC)CCN1C(=O)C(=O)/C(=C(/O)c2ccc(OC)c(OC)c2)C1c1ccccn1` (stereo not drawn), the inhibition is 33.8% (active).

With `O=C(CCCCO)c1ccc(O)c(Cl)c1`, the inhibition is -9.87% (inactive).

Take `N#Cc1c(N)n(CCOC(=O)c2ccc(Cl)cc2)c2nc3ccccc3nc12`: the inhibition is 39.9% (active).

As for `O=C(COC(=O)/C=C/c1ccc(OC(F)F)cc1)NC1CCCCC1`, the inhibition is -7.27% (inactive).

As for `Cc1cc(NC(=O)COc2ccc(Cl)cc2Cl)n(CCC#N)n1`, the inhibition is 0.324% (inactive).

On to `Cc1ccc2c(C)c(C(=O)N3CCN(c4ccncc4)CC3)oc2c1C`, for which the inhibition is 1.96% (inactive).

As for `COC(=O)C1=CN(Cc2ccc(OC)c(OC)c2)C=C(C(=O)OC)C1c1cccs1`, the inhibition is -0.0693% (inactive).

As to `O=C(Nc1ncccc1O)c1ccc(C(=O)c2ccccc2)cc1`, the inhibition is -5% (inactive).

As to `COc1ccc(C(CNC(=O)c2cccc(NS(=O)(=O)c3ccc(C)c(F)c3)c2)N2CCCC2)cc1` (stereo not drawn), the inhibition is -0.978% (inactive).

Turning to `O=C(CN1C(=O)CC(c2ccccc2)S(=O)(=O)c2ccccc21)NC1CCCC1` (stereo not drawn), the inhibition was 0.0598% (inactive).

As to `COc1ccc(Nc2ncnc3sc(C)cc23)cc1`, the inhibition was -4.52% (inactive).

Consider `COC(=O)C1=CN(C)C=C(C(=O)OC)C1c1ccc(Cl)cc1Cl`, for which the inhibition is 2.63% (inactive).

Turning to `COc1cccc(/C=C2\C=C(c3ccc(C)cc3)OC2=O)c1OC(C)=O`, the inhibition was 20.6% (active).

`Cc1ccc(Cn2c(=N)c(S(=O)(=O)c3ccc(C)cc3)cc3c(=O)n4ccccc4nc32)cc1`: the inhibition was 1.91% (inactive).

In the case of `COc1ccc(CNC(=O)COC(=O)CCS(=O)(=O)c2ccc(C)cc2)cc1OC`, the inhibition was 2.29% (inactive).

Consider `Cc1ccc(-c2csc(NC(=O)C3=COCCO3)n2)cc1C`, for which the inhibition is 2.13% (inactive).

With `CCOC(=O)CCCN1CC(O)=C(c2nc3ccccc3s2)C1=N`, the inhibition was -2.49% (inactive).

For `CC(=O)Cc1nsc(NC(=O)c2ccc(Cl)cc2Cl)n1`, the inhibition is 1.86% (inactive).

In the case of `CNC(=O)c1cc2c(ccc3ccccc32)oc1=N`, the inhibition was 35.7% (active).

On to `CCOC(=O)c1ccc2c(c1)nc(C)n2CC`, for which the inhibition was -1.9% (inactive).

On to `CCOC(=O)C1(Cc2cccc(OC)c2)CCN(Cc2csc(C(C)=O)c2)CC1`, for which the inhibition was 33.4% (active).

For the compound `O=C(COC(=O)c1ncc(Cl)c(Cl)c1Cl)NC1CCS(=O)(=O)C1` (stereo not drawn), the inhibition is 1.31% (inactive).

Take `CCOC(=O)c1c(NC(=S)Nc2ccccc2)sc2c1CCN(C)C2`: the inhibition is 70% (active).

Turning to `O=C(COC(=O)c1ccccn1)NNC(=O)c1ccc([N+](=O)[O-])cc1`, the inhibition was 4.26% (inactive).

Regarding `CC(C)c1cc(NCc2ccccn2)n2c(nc3ccccc32)c1C#N`, the inhibition was 51% (active).

Turning to `O=C(/C=C/c1ccc([N+](=O)[O-])o1)NNC(=O)c1ccc(F)cc1`, the inhibition is -0.948% (inactive).

On to `CC(=O)Nc1ccc(-c2nc3ccccc3o2)cc1`, for which the inhibition was -2.08% (inactive).

Turning to `COc1ccc(Cl)cc1NC(=O)CN(C)C(=O)c1cc(-c2cccs2)nn1-c1ccccc1`, the inhibition was 0.469% (inactive).

On to `N#C/C(=C\c1ccc(N2CCOCC2)o1)C(=O)N1CCOCC1`, for which the inhibition is 56.4% (active).

As to `Cc1ccccc1NC(=O)Cn1c(=O)n(CC2CCCO2)c(=O)c2ccccc21` (stereo not drawn), the inhibition was 0.402% (inactive).

For the compound `Cc1ccc(OCCNC(=O)CNC(=O)c2ccc(C)c(C)c2)cc1`, the inhibition is 4.18% (inactive).

On to `CC(OC(=O)CNC(=O)c1ccc(Cl)c([N+](=O)[O-])c1)C(=O)NCc1ccco1` (stereo not drawn), for which the inhibition is 5.87% (inactive).

Take `Cc1c(C)n2c(SCC(=O)NC3CCCC3)nnc2[nH]c1=O`: the inhibition is 1.36% (inactive).

As for `CCOC(=O)c1cc(C#N)c(N2CCCCC2)nc1-c1ccccc1`, the inhibition was -3.84% (inactive).

As for `CC1CC(C)CN(S(=O)(=O)c2cccc3nonc23)C1` (stereo not drawn), the inhibition was 2.14% (inactive).

Take `CN(C)C(CNC(=O)c1cccc(S(=O)(=O)Nc2ccc(Br)cc2)c1)c1ccco1` (stereo not drawn): the inhibition was -0.145% (inactive).

Consider `COCCCn1c(SCC(=O)Nc2oc(C)c3c(C)n[nH]c(=O)c23)nc2sc3c(c2c1=O)CCC3`, for which the inhibition was -0.217% (inactive).

For the compound `Cc1cc2c(cc1C)NC(c1ccccn1)C1=C(CC(C)(C)CC1=O)N2` (stereo not drawn), the inhibition was -3.07% (inactive).

Take `O=C(NNC(=O)c1cc(-c2ccccc2Cl)nc2ccccc12)c1csc(N2CCOCC2)n1`: the inhibition is 1.15% (inactive).

In the case of `CCOc1ccc(NC(=O)[C@H](C)NC(=O)C2CC(=O)N(c3ccc(OC)cc3)C2)cc1` (stereo partly drawn), the inhibition is 2.72% (inactive).

As for `COC(=O)Cc1cc(=O)oc2c(C)c(O)ccc12`, the inhibition was 60.4% (active).

In the case of `CCOc1ccc(CCNC(=O)COC(=O)C2CCN(c3ccc(C(F)(F)F)cn3)CC2)cc1OCC`, the inhibition is 0.153% (inactive).

On to `CCCCCCCCCCCCN1[C@@H](CC(C)=O)c2cc(F)cc(F)c2S1(=O)=O`, for which the inhibition is -0.304% (inactive).

Consider `CN(C)N1C(N)=C(C#N)C(c2ccc(Br)cc2)C2=C1CCCC2=O` (stereo not drawn), for which the inhibition is -0.393% (inactive).

Consider `Cc1cccc(NC(=O)c2cccc(S(=O)(=O)N3CCCC3)c2)n1`, for which the inhibition is 1.93% (inactive).

On to `CCOC(=O)c1cc2c(=O)n3ccccc3nc2n(CC(C)C)c1=NC(=O)c1c(-c2c(F)cccc2Cl)noc1C`, for which the inhibition is 94.5% (active).

With `Cc1ccc(-c2csc(NCCc3nc4cc(Cl)c(Cl)cc4n3CCOCCO)n2)cc1`, the inhibition was 3.23% (inactive).

`Cc1nc2ccccc2c2oc(C(=O)NCCCN3CCC(C)CC3)cc12`: the inhibition was 34.1% (active).

With `O=C(N1CCOCC1)N1CCOCC1`, the inhibition is -2.74% (inactive).

`N#CC1=C(N)N(c2ccccc2)C2=C(C(=O)CCC2)C1c1ccccc1` (stereo not drawn): the inhibition is -1.9% (inactive).

As to `O=C(NNC(=O)c1cccnc1)Nc1ccccc1`, the inhibition was -0.622% (inactive).

Turning to `CCn1nc(NC(=O)c2ccco2)c2cc3ccc(C)cc3nc21`, the inhibition was 23.1% (active).

Consider `COC(=O)[C@]1(C)N[C@H](c2ccc(-c3ccc(Cl)c(Cl)c3)cc2)[C@@H]2C(=O)N(C)C(=O)[C@@H]21`, for which the inhibition was 1.99% (inactive).

As to `CCOc1ccc(C(=O)NCCCN2CCCC2=O)cc1`, the inhibition is 3% (inactive).

For the compound `N#C/C(=C/c1ccc(-c2ccccc2[N+](=O)[O-])o1)C(=O)NCCN1CCCCC1`, the inhibition is 0.797% (inactive).

`CC(C)Nc1nnc(SC(C)C(=O)N(C)C2CCCCC2)s1` (stereo not drawn): the inhibition was 2.7% (inactive).

On to `O=C(Nc1ccc(OCC(=O)N2CCOCC2)cc1)c1cc(F)c(F)cc1Cl`, for which the inhibition is 3.93% (inactive).

Consider `COc1ccc2nc(N3CCCC(O)C3)c(C#N)cc2c1` (stereo not drawn), for which the inhibition is 57.2% (active).

With `CCCCN(C1CCS(=O)(=O)C1)S(=O)(=O)c1ccc(C(C)C)cc1` (stereo not drawn), the inhibition was 0.359% (inactive).

On to `CCCCN(C(=O)c1ccc(S(=O)(=O)N2CCOCC2)cc1)C1CCS(=O)(=O)C1` (stereo not drawn), for which the inhibition was -4.84% (inactive).

Regarding `Cc1ccc2[nH]c3c(c2c1)CN(C(=O)CN1CCN(c2ccccc2)CC1)CC3`, the inhibition was -23.4% (inactive).

`C=CCOc1cccc(C2C(C(=O)c3ccc(C)o3)=C(O)C(=O)N2c2nnc(C)s2)c1` (stereo not drawn): the inhibition was -5.03% (inactive).

Regarding `CC(=O)Nc1ccc(/C=C/C(=O)c2ccccc2)cc1`, the inhibition was -0.329% (inactive).

Regarding `CCC(CC)c1nnc(NC(=O)C2=COCCO2)s1`, the inhibition was -0.607% (inactive).

With `CCOC(=O)c1oc2c(CN3CCN(CCO)CC3)c(O)c(CC)cc2c(=O)c1-c1nc2ccccc2s1`, the inhibition was 16.5% (active).

Consider `C[C@@H]1O[C@@H](OC[C@H]2O[C@@H](Oc3c(-c4ccc(O)cc4)oc4cc(O)cc(O)c4c3=O)[C@H](O)[C@@H](O)[C@@H]2O)[C@H](O)[C@H](O)[C@H]1O`, for which the inhibition is 2.8% (inactive).

For the compound `CCCCN(C(=O)CCNC(=O)NC12CC3CC(CC(C3)C1)C2)c1c(N)n(CCCC)c(=O)[nH]c1=O`, the inhibition was 0.758% (inactive).

As for `Cc1ccc(S(=O)(=O)n2cccc2CO)cc1`, the inhibition is -0.413% (inactive).

Take `CN(C)CCCn1c(N)c(C#N)c2nc(C#N)c(C#N)nc21`: the inhibition is 27.1% (active).

Take `Cc1cc(Nc2ccccc2)n(C(=O)c2ccc(N)cc2)n1`: the inhibition is 11.7% (inactive).

In the case of `COC(=O)Cc1ccc(Oc2ncc(C(F)(F)F)cc2Cl)cc1`, the inhibition was 106% (active).

Regarding `CC(=O)Nc1ccc(C(=O)/C=C/c2ccc[nH]2)cc1`, the inhibition is 16.6% (active).

Turning to `N#C/C(=C/c1ccc(N2CCCCC2)o1)C(=O)NCCc1c[nH]c2ccccc12`, the inhibition is 36.8% (active).

As to `CCN(CC)C(=O)CCC(=O)Nc1ccc(C(=O)OC)cc1`, the inhibition is -3.39% (inactive).

Take `CSc1nc(C)cc(SC(C(C)=O)C(=O)Nc2ccccc2)n1` (stereo not drawn): the inhibition is -3.65% (inactive).

For the compound `CCC(C)c1ccccc1N1CC(C(=O)N2CCN(S(=O)(=O)c3ccc(F)cc3)CC2)CC1=O` (stereo not drawn), the inhibition is 1.46% (inactive).

On to `CCN1CCN(C2CCCCC2NS(=O)(=O)c2ccc(Cl)cc2)CC1` (stereo not drawn), for which the inhibition is 1.58% (inactive).

On to `COCCNc1nc2nonc2nc1N(C)Cc1ccc(C)cc1`, for which the inhibition is -1.03% (inactive).

As to `COc1ccc(C2=NN(C(=O)CSc3nc(=O)n4ccc(C)cc4n3)C(c3ccc(C)cc3)C2)cc1` (stereo not drawn), the inhibition is 3.51% (inactive).

Consider `COc1ccc(Cc2nnc(SCC(=O)Nc3ccc(C)c(Cl)c3)[nH]c2=O)cc1`, for which the inhibition is -0.239% (inactive).

Turning to `O=C1OC(/C=C/c2ccccc2)=NC/1=C/c1ccco1`, the inhibition was 0.891% (inactive).

Regarding `O=C(Nc1ccccc1-c1nc2ccccc2[nH]c1=O)c1cccs1`, the inhibition was -0.663% (inactive).

Regarding `COCCN1C2=C(COC(C)(C)C2)C(=S)NC1c1ccccc1` (stereo not drawn), the inhibition was 18.1% (active).

As for `Cc1occc1C(=O)N/N=C/c1ccc(-c2cccc([N+](=O)[O-])c2)o1`, the inhibition was -1.61% (inactive).

As to `CCOc1ccc(CCNC(=O)COC(=O)c2ccc(F)c(S(=O)(=O)N3CCOCC3)c2)cc1OCC`, the inhibition was -2.22% (inactive).

With `NC(=O)c1c(NC(=O)c2ccccc2)sc2c1CCCC2`, the inhibition is 3.77% (inactive).

Consider `NC1=NC(c2ccc([N+](=O)[O-])cc2)N(c2ccc(F)cc2)C(N)=N1` (stereo not drawn), for which the inhibition was 1.29% (inactive).

Turning to `O=C(Nc1ccc(N2CCCCC2)cc1)c1cc(S(=O)(=O)N2CCOCC2)ccc1F`, the inhibition is -0.386% (inactive).

For `Cn1c2ccccc2n2c(=O)c(=O)n(CC(=O)c3ccc(F)cc3)nc12`, the inhibition is 23.2% (active).
